Results as given in PubChem BioAssay (NCI).
About 83,000 compounds went through this panel and 20% of them were active in at least one assay; those are over-represented in the sample as a whole.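 Testing used 96-well plates and a 48-hour single-concentration exposure. Example: -40 means 40% of the starting cells died.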 Values without a mark were called inactive. Activity calls are given as the source filed them. How the source made its calls: active means growth percent below 10; inactive means the rest.

Experiments:
Test in all cases: NCI-60 one-dose screen, 48 h (100 = growth as untreated, 0 = no growth, -100 = all killed)
Conditions in all cases: 10 µM unless noted
[1] = test system: NCI-H226 lung
[2] = test system: NCI-H322M lung
[3] = test system: HOP-62 NSCLC
[4] = test system: NCI-H460 lung
[5] = test system: HOP-92 NSCLC
[6] = test system: NCI-H522 lung
[7] = test system: A549/ATCC NSCLC
[8] = test system: 786-0 renal
[9] = test system: COLO 205 colon

Row | Compound | growth [1] | growth [2] | growth [3] | growth [4] | growth [5] | growth [6] | growth [7] | growth [8] | growth [9]
1 | O=C(Cc1ccc(NC(=O)c2cccc(Cl)c2)cc1)NCc1ccccc1 | 87% | 73.9% | 46.6% | 28.8% | 72.2% | 55.1% | 43.9% | 53.6% | 39.3%
2 | COc1cc(/C=C2\CN(S(=O)(=O)c3ccccc3)C/C(=C\c3cc(CN4CCCCC4)c(O)c(OC)c3)C2=O)cc(CN2CCCCC2)c1O | 43.4% | -30.1% (active) | 104% | -62.6% (active) | -65.2% (active) | -46.8% (active) | 12.1% | -68.8% (active) | -4.52% (active)
3 | C=C(CNCCO)[C@@H]1CC[C@]2(CO)CC[C@]3(C)[C@H](CC[C@@H]4[C@@]5(C)CCC(N)C(C)(C)[C@@H]5CC[C@]43C)[C@@H]12 (some centres undefined) | 88% | 80.2% | 71.4% | -26.8% (active) | 54.5% | 0.745% (active) | 36.2% | 11% | -74.7% (active)
4 | CC(C)CCN(CCC(C)C)CC(O)c1cc2c(c3ccccc13)CCCC2 (centres undefined) | 70.2% | 81.4% | 85.6% | 75.3% | 40.2% | 56.7% | 73.3% | 88.8% | 60.5%
5 | Cc1ccc(-c2nc(N3CCNCC3)c3oc(-c4ccc(C)cc4)nc3n2)cc1 | 97.6% | 47.9% | 76.1% | -68.3% (active) | 88.9% | 76.1% | -83.3% (active) | -92.2% (active) | -81.2% (active)
6 | C=C1C(=O)O[C@H]2[C@H]1CC/C(COC(=O)CSCSCC(=O)OC/C1=C/CC[C@@]3(C)O[C@H]3[C@H]3OC(=O)C(=C)[C@@H]3CC1)=C\CC[C@@]1(C)O[C@@H]21 | -7.99% (active) | 79.1% | 82.7% | 13.6% | -13.3% (active) | -77.8% (active) | 72.1% | -6.8% (active) | -65.5% (active)
7 | NS(=O)(=O)c1ccc(C(=O)NN2C(=O)c3c(Br)c(Br)c(Br)c(Br)c3C2=O)cc1 | 102% | 111% | 105% | 110% | 99.4% | 94.3% | 102% | 103% | 112%
8 | Nc1ncnc2c1N=C(c1ccc3c(c1)OCO3)CC(c1cccc(Nc3ccnc4cc(C(F)(F)F)ccc34)c1)N2 (centres undefined) | 78.1% | 94.3% | 84.5% | 90.7% | 53.8% | 73.6% | 68.6% | 82.5% | 115%
9 | O=C(NCc1cccc(CNC(=O)Nc2nc3ccccc3[nH]2)c1)Nc1nc2ccccc2[nH]1 | -22.2% (active) | -7.92% (active) | -46.2% (active) | -52.9% (active) | -27.7% (active) | 1.54% (active) | -42.5% (active) | -42.8% (active) | -2.34% (active)
10 | Cc1ccc2nc(-c3ccc(C(=O)NNC(=S)Nc4ccccc4)cc3)[nH]c2c1 | 92.7% | 99.7% | 95.3% | 94.4% | 99.8% | 95% | 101% | 94.8% | 119%
11 | O=C(CN1CCCCCC1)Nc1nc2ccc(NCc3ccc(Cl)cc3)cc2s1 | 93.5% | 108% | 103% | 97% | 90.9% | 84.7% | 98.7% | 104% | 109%
12 | CC1=CCC(OC(=O)C(C)(C)CC(O)(C(C)O)C(O)C2(C)C=CC(Cc3ccc(C(C)C)cc3)(C(C)C)CC2)(C(C)C)CC1 (centres undefined) | 92.3% | 93.7% | 99.2% | 103% | 84.9% | 91.2% | 98.5% | 99.9% | 103%
13 | COc1cc(C2C(C(=O)OCc3ccccc3)=C(C)NC(C)=C2C(=O)OCc2ccccc2)cc(OC)c1OC | 32.2% | 58% | 51% | 25.6% | -4.65% (active) | 25% | 23.4% | 25.2% | -47.7% (active)
14 | COc1ccc(-c2nc(/C=C3\C(=O)N(C)c4ccccc43)c3ccccn23)cc1 | 63.8% | 88.3% | 62.7% | 63.4% | 84.1% | 58.7% | 88.7% | 38.3% | 119%
15 | CCCCC#Cc1c(I)n(C)c(=O)[nH]c1=O | 39.8% | 101% | 93.9% | 103% | -89.7% (active) | -13.4% (active) | 70.9% | 98.2% | -36.8% (active)
16 | CC1=CC(c2ccco2)=C2C(N)=NNC2N1 (centres undefined) | 95.7% | 92.6% | 88.8% | 100% | 77.8% | 95.2% | 101% | 97.6% | 116%
17 | CC[N+]1(CC)CC[N+]2(CCCC(C)CC2)CC1 (centres undefined) | 104% | 106% | 106% | 105% | 96.4% | 93.3% | 91.6% | 99.9% | 113%
18 | C=C1CC[C@@H]2C(C)(C)[C@@H](O)CC[C@@]2(C)[C@@H]1COc1ccc2ccc(=O)oc2c1 | 66.1% | 109% | – | 87.8% | 86.8% | 66.9% | 58.7% | 89.6% | 92%
19 | CCOC(=O)C(=Cc1ccc(-c2ccccc2)cc1)C(=O)OCC | 46.5% | 78.4% | 73.7% | 78% | 63.2% | 26% | 49.6% | 43.1% | 55.6%
20 | O=C1Nc2ccccc2/C1=C/c1cccn1C(=O)c1ccc(Cl)s1 | – | 50.4% | 52.3% | 75.7% | 70.2% | 37.8% | 23.4% | 85.3% | 68%
21 | C/C(=N\O)c1ccc(NC(=O)CSc2nnc(-c3cc(-c4ccc(S(N)(=O)=O)cc4)nc4ccccc34)n2-c2ccccc2)cc1 | 80.4% | 86.5% | 95.5% | 67.2% | 66% | 67.4% | 79.5% | 72.6% | 78.3%
22 | C#CCNC(=O)[C@]1(C)CCC[C@@]2(C)[C@H]1CC=C1C=C(C(C)C)CC[C@@H]12 | 97.6% | 100% | 98.7% | 106% | 109% | 96.2% | 97.6% | 96.8% | 115%
23 | [2H]C([2H])([2H])Oc1ccc(F)cc1/C=C/C(=O)/C=C(/C=C/c1cc(F)ccc1OC([2H])([2H])[2H])OB(F)F | 109% | 108% | 97.8% | 95.5% | 99.7% | 18.9% | 90.8% | 86.3% | 57.6%
24 | CCc1ccc(CCC(=O)Nc2ncc(Cc3ccccc3)s2)o1 | 64.3% | 54.7% | 23% | 7.58% (active) | 87.8% | -2.33% (active) | 32% | 41.6% | 12.3%
25 | N#Cc1nc(-c2ccccc2)oc1S(=O)(=O)N1CCN(c2ccc(F)cc2)CC1 | 85.7% | 91.6% | 112% | 102% | 76% | 2.64% (active) | 101% | 64.9% | 33.6%
26 | Cc1ccc(-c2nc3nc(-c4ccccc4)nc(N4CCCN(S(C)(=O)=O)CC4)c3o2)cc1 | – | 93.9% | 66.5% | 4.39% (active) | 84.9% | 78.8% | 38.8% | 87.7% | 86.5%
27 | CN(Cc1cc(Br)cc(Br)c1O)Cc1cc(Br)cc(Br)c1O | 52% | 26.4% | 30.9% | 19.1% | 32.3% | 3.36% (active) | 36.8% | 39.9% | 84%
28 | Cc1ccnc(Nc2ccc([N+](=O)[O-])c(NCCN3CCOCC3)n2)c1 | 24.5% | 50.2% | 40.8% | 6.8% (active) | 138% | 20.9% | 19.6% | 24.8% | -45.4% (active)
